Experimental findings from PubChem BioAssay (EPA / NIEHS) are described below.

Molecules are shown by their SMILES. Results filed as inconclusive are left out. Active and inactive are the calls of the source. The calls were made as follows: active = hit-call score of the fitted dose curve at least 0.9, where 1 is the maximum; inconclusive = response in the unintended direction; inactive = score below 0.9.

The target of this test is human Thyroid hormone Receptor beta (TRb), THRB (gene 7068) (UniProt P10828). The test is described as follows: ATG_hTRb_XSP2: Attagene TRANS-FACTORIAL Multi-Species (XSP2) HepG2 Assay for human Thyroid hormone Receptor beta (TRb) (AID 2283840).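 Also: actives raise reporter mRNA so potency reflects agonist-like gain of signal.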 As for the experimental part: ATG_XSP2_multi-species_TRANS is a cell-based, multiplexed assay created by modifying the existing Attagene TRANS-FACTORIAL system to include a panel of nuclear receptors from some or all the following species: human (Homo sapiens), mouse (Mus musculus), frog (Xenopus laevis), zebrafish (Danio rerio), chicken (Gallus gallus), and turtle (Chrysemys picta). The ECOTOX-FACTORIAL format uses HepG2, a human liver cell line, with measurements taken at 24 hours after chemical dosing in a 24-well plate. Xsp2 included 3 nM 6-alpha-fluorotestosterone and 1.5 nM norgestrel to stimulate the androgen receptor.ATG_hTRb_XSP2 is one of 29 assay components measured or calculated from the ATG_XSP2_multi-species_TRANS assay. It is designed to make measurements of mRNA induction, a form of inducible reporter, as detected with fluorescence intensity signals by Reverse transcription polymerase chain reaction (RT-PCR) and Capillary electrophoresis technology.The assay endpoint ATG_hTRb_XSP2 was analyzed in the positive analysis fitting direction relative to DMSO as the negative control and baseline of activity. Using a type of inducible reporter, measures of mRNA for gain-of-signal activity can be used to understand the reporter gene at the transcription factor-level as they relate to the gene TR. Furthermore, this assay endpoint can be referred to as a primary readout, because this assay has produced multiple assay endpoints where this one serves a reporter gene function. To generalize the intended target to other relatable targets, this assay endpoint is annotated to the nuclear receptor intended target family, where the subfamily is non-steroidal.
Chain of human Thyroid hormone Receptor beta (TRb), THRB (gene 7068) (P10828 whole entry, looked up): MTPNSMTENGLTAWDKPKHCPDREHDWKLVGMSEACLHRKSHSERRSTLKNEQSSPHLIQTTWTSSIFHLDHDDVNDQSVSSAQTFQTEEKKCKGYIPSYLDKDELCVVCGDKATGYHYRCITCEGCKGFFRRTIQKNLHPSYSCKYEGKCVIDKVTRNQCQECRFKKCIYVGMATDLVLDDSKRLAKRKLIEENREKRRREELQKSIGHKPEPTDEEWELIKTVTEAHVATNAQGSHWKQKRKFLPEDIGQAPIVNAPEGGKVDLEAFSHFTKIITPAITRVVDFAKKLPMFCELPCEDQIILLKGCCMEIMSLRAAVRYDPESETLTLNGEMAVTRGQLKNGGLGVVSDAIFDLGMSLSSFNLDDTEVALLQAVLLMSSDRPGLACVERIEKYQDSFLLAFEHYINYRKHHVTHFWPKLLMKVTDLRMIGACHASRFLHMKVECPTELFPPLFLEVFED
Human liver HepG2 cells are transiently transfected with multiple reporter transcription units (MRTUs) in 6-well plates using FuGene 6 reagent (Roche; 3 ml FuGene/1 mg DNA). The MRTU constructs are regulated by a cis-regulating element (promoter). […] A major difference between the CIS and TRANS system is that in CIS activities of endogenous TFs are measured, whereas the TRANS assay evaluates changes in activities of exogenous, chimeric NR-Gal4 proteins. […] At the end of 24 hour incubation, total RNA was isolated using TriZol reagent (Invitrogen). The isolated RNA is then reverse-transcribed using oligo(dT) primer and Mo-MLV reverse transcriptase (Invitrogen) with DNAse I (Ambion) treatment for 30 min. The one-tenth of the produced cDNA was amplified by PCR using Taq DNA polymerase (Invitrogen) and two reporter sequence-specific primers. The PCR products were fluorescently labeled by primer extension with 6-arboxyfluorescein (6-FAM) 5'-labeled reporter sequence-specific primer (2 min at 95 C, 20 s at 68 C and 10 min at 72 C) and these products were digested with 5U of HpaI (New England Biolabs) for 2h at 37 C. The fragments were purified using Qiaquick PCR columns (Qiagen), analyzed on an ABI 3130xL genetic analyzer (Applied Biosystems) with peak positions identified by using a set of X-rhodamine (ROX)-labeled MapMarker1000 molecular weight standards (BioVentures). The raw capillary electrophoresis data was processed using Attagraph software (Attagene).
`Oc1cc(Cl)ccc1Oc1ccc(Cl)cc1Cl`: the AC50 (as a rule, the midpoint of the concentration-response curve, whichever way the signal moves) was 4.77 µM (active). Take `Oc1ccc(Cl)cc1Cc1ccccc1`: the outcome was inactive. For the compound `O=S1OCC2C(CO1)C1(Cl)C(Cl)=C(Cl)C2(Cl)C1(Cl)Cl` (stereo not given), the result was inactive. `CC(C)(C)C(O)/C(=C\c1ccc(Cl)cc1Cl)n1cncn1` (stereo not given): the outcome was inactive. As for `COP(=S)(OC)Oc1ccc(SC)c(C)c1`, the call was inactive.

With `CCOCN(C(=O)CCl)c1c(C)cccc1CC`, the compound was classed as inactive.

On to `COP(=S)(OC)Oc1ccc([N+](=O)[O-])cc1`, for which the compound was called inactive. Turning to `CC1(C)C(C=C(Cl)Cl)C1C(=O)OC(C#N)c1ccc(F)c(Oc2ccccc2)c1` (stereo not given), the outcome was inactive. With `CCCN(CCOc1c(Cl)cc(Cl)cc1Cl)C(=O)n1ccnc1`, the result was inactive.

As to `O=C(O)C(F)(F)C(F)(F)C(F)(F)C(F)(F)C(F)(F)C(F)(F)C(F)(F)F`, the call was inactive.
